Test results: the supplement of paper PMC10933113
Structures can show the parent of a compound that is named as a salt. ± gives the uncertainty stated by the source.

The compounds below were run on THP-1 (assay: CD54 surface expression induction over DMSO control (% over DMSO); higher = stronger dendritic cell activation). Conditions: exposure time: 24 h.
Method: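 hCLAT-like CD54 and CD86 surface expression on THP1 cells after 24 h exposure at a single concentration (highest non-cytotoxic concentration, or 100-200 µM if not cytotoxic). Flow cytometry (iQue) was run on 5,000 live cells.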

Structure (SMILES) | CD54 surface expression induction
COc1ccccc1N [2-Methoxyaniline hydrochloride] (100 µM) | 2.44 ± 0.25
CC(C)OC(=S)S [Proxan-sodium] (10 µM) | -6.19 ± 3
[OH-].c1cc[c]([Sn+]([c]2ccccc2)[c]2ccccc2)cc1 [Triphenyltin hydroxide] (10 µM) | 54.7 ± 30
Nc1ccc(Cl)cc1Cl [2,4-Dichloroaniline] (200 µM) | -7.56 ± 1.5
CCC(C)(CC)c1cc(NC(=O)c2c(OC)cccc2OC)on1 [Isoxaben] (200 µM) | -4.09 ± 5.1
NCCc1ccc(O)cc1 [Tyramine] (100 µM) | -4.6 ± 1.1
N#C/C=C/C#N [Fumaronitrile] (10 µM) | -10.2 ± 27
c1cc(OCC2CO2)ccc1Cc1ccc(OCC2CO2)cc1 (stereo not given) [Bis[4-(glycidyloxy)phenyl]methane] (100 µM) | 6.35 ± 4.5
c1cc(OCC2CO2)cc(OCC2CO2)c1 (stereo not given) [Diglycidyl resorcinol ether (DGRE)] (10 µM) | -3.16 ± 4.6
CN(C)c1ccc(N)cc1 [N,N-Dimethyl-p-phenylenediamine] (100 µM) | 30.8 ± 7.3
CC(C)Nc1ccc(Nc2ccccc2)cc1 [N-Isopropyl-N'-phenyl-p-phenylenediamine] (10 µM) | 46.7 ± 2.8
O=C(CCl)c1ccccc1 [2-Chloroacetophenone] (100 µM) | 24.1 ± 11
Nc1ccc(Cl)cc1N [4-Chloro-1,2-diaminobenzene*] (200 µM) | 233 ± 36
CCC(C)(NC(=O)c1cc(Cl)c(C)c(Cl)c1)C(=O)CCl (stereo not given) [Zoxamide] (10 µM) | 10.1 ± 25
O=C1OC(CCN2CCCCC2)OC1(c1ccccc1)c1ccccc1 (stereo not given) [Pipoxolan hydrochloride] (100 µM) | 78.1 ± 22
Nc1ccc([N+](=O)[O-])cc1N [4-Nitro-1,2-phenylenediamine] (100 µM) | 7.46 ± 2
CCCCNC(=O)OCC#CI [Carbamic acid, butyl-, 3-iodo-2-propynyl ester] (10 µM) | -5.33 ± 4.1
COc1ccc(C(c2ccc(OC)cc2)C(Cl)(Cl)Cl)cc1 [Methoxychlor] (200 µM) | 27.4 ± 9.6
COP(=S)(OC)Oc1ccc(SC)c(C)c1 [Fenthion] (100 µM) | -7.55 ± 5.7
CCOC(=O)NC(=S)Nc1ccccc1NC(=S)NC(=O)OCC [Thiophanate] (100 µM) | 18.5 ± 4.7

Structure (SMILES) | CD54 surface expression induction
O=C(CCl)CCl [1,3-Dichloropropanone] (200 µM) | -1.2 ± 0.3
Nc1ccc(-c2ccccc2)cc1 [4-Biphenylamine hydrochloride] (100 µM) | -0.07 ± 4.1
NNCc1ccccc1 (100 µM) | -19.4 ± 21
C=C1C[C@@H]2[C@H](CC[C@]3(C)C(=O)CC[C@@H]23)[C@@]2(C)C=CC(=O)C=C12 [Exemestane] (100 µM) | -0.45 ± 0.02
COP(=O)(OC)OC(Br)C(Cl)(Cl)Br (stereo not given) [Naled] (100 µM) | 3.64 ± 4.3
COP(=S)(OC)Oc1nc(Cl)c(Cl)cc1Cl [Chlorpyrifos-methyl] (200 µM) | 20.5 ± 8.1
O=C1C(Cl)=C(Cl)C(=O)C(Cl)=C1Cl [Chloranil] (100 µM) | 17.4 ± 13
Nc1ccc(N)cc1 [1,4-Benzenediamine] (10 µM) | 30.8
CCC(C)(c1ccc(O)cc1)c1ccc(O)cc1 [Bisphenol B] (200 µM) | 3.9 ± 0.67
O=[N+]([O-])c1c(Cl)c(Cl)c(Cl)c(Cl)c1Cl [Pentachloronitrobenzene] (100 µM) | 14.3 ± 4.8
C=CC(=O)OCC(COC(=O)C=C)(COC(=O)C=C)COC(=O)C=C [Pentaerythritol tetraacrylate] (10 µM) | 1.03 ± 1.9
COc1ccc2[nH]cc(CCN(C(C)C)C(C)C)c2c1 [5-Methoxy-N,N-diisopropyltryptamine hydrochloride] (224.7 µM) | -7.18 ± 11
CS/C(C)=N\OC(=O)N(C)SN(C)C(=O)O/N=C(\C)SC [Thiodicarb] (10 µM) | -6.62 ± 5
O=[N+]([O-])c1ccc(Oc2ccc(C(F)(F)F)cc2[N+](=O)[O-])cc1 [Fluorodifen] (10 µM) | -6.85 ± 4.5
[Cl][Cd][Cl] [Cadmium II chloride] (200 µM) | 50.2 ± 4.8
OCc1ccco1 [Furfuryl alcohol] (201 µM) | 0.62 ± 1.6
Cc1ccc(N=C=O)cc1N=C=O [Toluene-2,4-diisocyanate] (100 µM) | -17 ± 4.1
C[C@@H]1O[C@@H](O[C@H]2C[C@@H](O)[C@]3(CO)[C@H]4[C@H](O)C[C@]5(C)[C@@H](C6=CC(=O)OC6)CC[C@]5(O)[C@@H]4CC[C@]3(O)C2)[C@H](O)[C@H](O)[C@H]1O [Ouabain] (10 µM) | 21.9 ± 10
CCS(=O)(=O)CCSP(=O)(OC)OC [Demeton-S-methylsulphon] (10 µM) | -8.94 ± 5.5
CCCOC/C(=N\c1ccc(Cl)cc1C(F)(F)F)n1ccnc1 [Triflumizole] (10 µM) | -3.38 ± 6.6
